Screening results from PubChem.
Pf growth 96h – P. falciparum growth inhibition at 96 hours | AID 504834 | Potency, µM (titrated, usually from 28.7 µM), hits mostly inhibitors | actives 6.9% (n = 320,000) | P. falciparum luciferase reporter growth, 96 h
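P. falciparum expressing integrated firefly luciferase, in erythrocytes at 2% hematocrit, 0.05% parasitemia, incubated with compounds 96 h at 37 C, 5% CO2. Growth inhibition read as loss of luminescence; two-generation exposure targets delayed-death apicoplast inhibitors.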
Shiga toxin inh – inhibitors of Shiga toxin in Vero cells; AID 2315; actives 9.2% (n = 290,000); inhibition, % at 38.7 µM; Vero cells, Shiga toxin protein synthesis inhibition reporter; in the data active = inhibition mostly above about 28%, no sharp cut-off; inactive = mostly below about 43%
LmPK inhibitor – inhibitors of Leishmania mexicana pyruvate kinase; Q27686; purified LmPK, Kinase-Glo ATP luminescence, 1 h; Potency, µM (highest dose often 57.5 µM), actives largely listed as inhibitors; actives 0.37% (n = 290,000)
Target sequence (Q27686 whole entry, looked up): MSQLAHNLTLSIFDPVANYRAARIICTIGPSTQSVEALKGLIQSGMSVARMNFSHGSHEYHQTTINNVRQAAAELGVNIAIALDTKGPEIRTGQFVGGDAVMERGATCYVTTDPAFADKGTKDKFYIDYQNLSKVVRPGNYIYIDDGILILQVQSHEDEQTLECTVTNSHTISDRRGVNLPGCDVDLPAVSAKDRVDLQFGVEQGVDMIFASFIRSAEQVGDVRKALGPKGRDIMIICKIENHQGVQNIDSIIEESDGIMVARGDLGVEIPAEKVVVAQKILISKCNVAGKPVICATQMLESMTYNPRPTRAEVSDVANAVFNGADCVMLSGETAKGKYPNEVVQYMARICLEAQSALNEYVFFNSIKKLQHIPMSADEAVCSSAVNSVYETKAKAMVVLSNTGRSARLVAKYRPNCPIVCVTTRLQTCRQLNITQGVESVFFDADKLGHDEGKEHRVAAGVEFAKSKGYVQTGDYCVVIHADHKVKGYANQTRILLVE
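qHTS format; LmPK 0.1 nM; substrates PEP 0.5 mM and ADP 0.1 mM. One-hour room-temperature incubation, then coupled luciferase luminescence; 0.5 nM enzyme wells mark activation.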
Pf growth 48h – inhibits P. falciparum growth in the first generation, 48 h. AID 504832. P. falciparum luciferase growth in erythrocytes, 48 h. actives 5.9% (n = 310,000). Potency, µM (series often up to 28.7 µM), hits mostly inhibitors
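Cell-based growth assay: transgenic P. falciparum expressing firefly luciferase, cultured in red cells within RPMI 1640 containing 0.5% w/v Albumax, 24 mM bicarbonate and gentamycin. A drop in luciferase activity indicates inhibition.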
CHX counter – affects cycloheximide protein synthesis inhibition readout, counter-screen; actives 12% (n = 300,000); cell reporter, cycloheximide protein synthesis inhibition counterscreen; max response, %; in the data active = max response mostly above about 13%, no sharp cut-off; inactive = mostly below about 14%; note: read at 38.3 µM for the half of the compounds with a filed dose
Numbers stand for hits; . = inactive; ? = inconclusive; / = not tested or not shown; + = active, no number; [ ] = dose if it differs, or a comment. Shown are actives, neighbours in structure and some others; about 22% of the full set was active somewhere. Unless noted, calls come from the whole dose curve; as a rule, active = well fitted inhibition curve with a large enough effect; inconclusive = small, poorly fitted or top-dose-only effect, or another doubt; inactive = no such curve, though single readings can be large or run the other way.

SMILES | Pf growth 96h | Shiga toxin inh | LmPK inhibitor | Pf growth 48h | CHX counter
Cc1cccc(C)c1NS(=O)(=O)c1ccc(-c2cnc(C3CC3)o2)cc1 | ? | . | . | ? | .
O=C(O)c1ccccc1C(=O)c1cccc2ccccc12 | . | . | . | . | .
Cc1nn(C)c(Cl)c1/C=N/OC(=O)c1ccc(F)cc1 | . | . | . | . | .
Cc1c(C)c2c(OCC(=O)O)cc3c(c2oc1=O)CCC(C)(C)O3 | . | . | . | .[0.00184 µM] | .
COCC1CCN(C(=O)CC2C(=O)NCCN2Cc2cccc(Oc3ccccc3)c2)CC1 (stereo not drawn) | . | . | . | 14.7µM | .
COc1ccc(C2CC(=O)C(C=NCCO)=C(O)C2)cc1 (stereo not drawn) | . | . | . | . | .
COc1cccc(O)c1CN1CCCC(C(=O)c2cccc(C(F)(F)F)c2)C1 (stereo not drawn) | ? | . | . | 2.94µM | .
COc1cc(OC)cc(Oc2ccc(S(=O)(=O)N3CCCCC3)cc2[N+](=O)[O-])c1 | ? | . | . | 8.28µM | .
CCON=O | 2.7µM | / | / | . | /
CCOc1ccc(/C=N/NC(=S)NC2CC3CC2C2C=CCC32)cc1 (stereo not drawn) | 0.657µM | . | . | 4.15µM | .
NC(=O)C12CCCC(Br)(CCC1)C2 | . | . | . | . | .
O=C(c1ccco1)N1CCN(c2ccc(F)cc2)CC1 | . | 100 | . | . | .
COc1ccc2c(c1)[nH]c1c(N3CCN(Cc4ccc5c(c4)OCO5)CC3)ncnc12 | ? | . | . | 2.6µM | .
Cc1ccc(OCCN2CCN(C(=O)CCC(=O)Nc3nnc(C(C)C)s3)CC2)cc1 | 2.94µM | . | . | 10.4µM | .
N/C(=N\OC(=O)CCC1CCCCC1)c1cccc([N+](=O)[O-])c1 | . | . | . | . | .
CCCCC(CC)COS(=O)(=O)O (stereo not drawn) | . | / | / | . | /
Cc1ccn2cc(CNS(=O)(=O)c3cccs3)nc2c1 | . | 46.0 | . | . | 22.7
CCOC(=O)CSc1nc(C)cc(C)c1C(N)=O | ? | . | . | . | .
COc1cccc(/C=C2\N=C(c3c(-c4ccccc4)noc3C)OC2=O)c1 | . | . | . | . | .
CCC(=O)Nc1cc(C)c(NC(=O)c2ccco2)cn1 | . | . | . | . | .
Nc1ccc(S(=O)(=O)NCc2ccccc2)cc1 | . | / | / | . | /
O=C(c1cc(-c2ccco2)nc2ccccc12)N1CCN(c2ccc(F)cc2)CC1 | 13µM | 78 | . | ? | 33
Cc1nn(Cc2ccccc2Cl)c(Cl)c1C(=O)OCC(=O)NCc1ccco1 | / | . | . | . | 11
COc1ccc2nc(SCC(=O)Nc3ccc4[nH]c(=O)[nH]c4c3)[nH]c2c1 | . | / | / | . | /
COc1ccc2nccc(/C=C/c3ccnc4ccc(OC)cc34)c2c1 | 3.7µM | . | . | 3.3µM | .
SMILES | Pf growth 96h | Shiga toxin inh | LmPK inhibitor | Pf growth 48h | CHX counter
COc1ccc(-n2nc(N)c3c(=O)oc(N(C)C)nc32)cc1 | . | . | . | . | .
Cc1c(/C=N/NC(=O)CNc2ccccc2)c2ccccn2c1C(=O)c1ccc(Cl)cc1 | 3.3µM | . | . | 3.3µM | .
O=C1NCCN(Cc2cccc(Oc3ccccc3)c2)C1CC(=O)N1CCCO1 (stereo not drawn) | 5.22µM | . | . | . | .
Cc1ccc(N(CC(=O)NC2CC2)S(=O)(=O)c2ccccc2)c(C)c1 | . | . | . | . | .
CC(C)(C)C(=O)COc1ccccc1[N+](=O)[O-] | .[1.15 µM] | . | . | . | .
CC1(C)CC(=O)C(C=Nc2ccccc2Sc2ccccc2)=C(O)C1 | . | . | . | . | .
CCOC(=O)C1(CCc2ccccc2)CCN(Cc2c(O)cccc2OC)CC1 | . | . | . | 0.262µM | .
CCNC(=S)N1CCN(c2nc(-c3cccc(OC)c3)cs2)CC1 | 10µM | . | . | ? | .
c1ccc(-c2ccc(-c3nc(-c4cccnc4)no3)cc2)cc1 | . | . | . | / | 33
CN(C)S(=O)(=O)c1ccc2nnn(O)c2c1 | . | . | .[11.5 µM] | . | .
CCN(CC)C(=O)Cn1cc(/C=C2\C(=O)NC(=O)N(c3ccccc3F)C2=O)c2ccccc21 | ? | . | . | . | 8.5
O=C(NC(NC(=S)Nc1ccccc1)C(Cl)(Cl)Cl)c1cccc(Cl)c1 (stereo not drawn) | 13.1µM | . | . | ? | .
Cc1nnc(SCc2ccc(Cl)cc2Cl)[nH]c1=O | / | . | . | . | 11.5
Cc1[nH]ncc1-c1ccccc1Cl | . | . | . | . | .
CC(C)NC(=O)CN(C(=O)CCC(=O)Nc1nccs1)c1ccc2c(c1)OCO2 | 13µM | . | . | . | .
COc1ccc(NC(=O)c2ccc(-c3csc(C)n3)cc2)cc1 | . | 78 | . | . | 36
COc1c(C)cc(C(=O)C2CCCN(Cc3ccccn3)C2)cc1C (stereo not drawn) | . | . | . | 2.08µM | .
Cc1nn(Cc2ccccc2Cl)c(Cl)c1C(=O)NCCc1ccccc1 | . | 100 | . | . | 47
CC(C)(C)C(=O)CSc1nc(N)cc(=O)[nH]1 | . | . | . | . | .
C=CCn1c(C)cc(-c2csc(NCC)n2)c1C | ? | 89 | . | ? | 43
N/C(Cc1cccs1)=N\OC(=O)COc1ccc(Br)cc1Cl | . | 140 | . | . | 33
CCOC(=O)C(O)(c1ccc(NC(=O)NC2CCCCC2)cc1)C(F)(F)F (stereo not drawn) | . | . | . | / | 20
Cc1ccc(C2CC2/C(=N/O)c2ccc(F)cc2)cc1 (stereo not drawn) | . | . | . | . | .
Cc1ccc(S(=O)(=O)Nc2c(NC3CCCCC3)c3ccccc3oc2=O)cc1 | . | . | . | . | .
CCOc1ccc(S(=O)(=O)NC2CC2)cc1 | ? | / | . | . | .
COc1ccc(NC(=O)C(Sc2nnc3ccccn23)c2ccccc2)cc1Cl (stereo not drawn) | ? | . | . | . | .
COc1ccccc1Nc1ccc(C(=O)NCc2cccs2)cn1 | . | . | . | . | .
CCN(Cc1ccccc1)C(=O)c1cc(S(=O)(=O)N2CCOCC2)ccc1N1CCCC1 | . | / | / | . | /
Cc1ccc(S(=O)(=O)c2c(CO)c(-c3ccccc3)nn2C)cc1 | . | . | . | . | .
CCOC(=O)C1CCN(C(=O)CNC(=O)Cn2c(C)cc3ccccc3c2=O)CC1 | 3.3µM | . | . | . | .
